Source: PubChem BioAssay (National Center for Advancing Translational Sciences (NCATS))
This is a sample that favours compounds with a hit; in the whole collection about 21% have one here.
Pf growth 48h: Primary qHTS for delayed death inhibitors of the malarial parasite plastid, 48 hour incubation; P. falciparum luciferase growth in erythrocytes, 48 h; Potency, µM (doses to about 28.7 µM), actives largely listed as inhibitors; 5.9% of 310,000 active; AID 504832, 2011
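Parasite viability was followed by luminescence of a genomically integrated firefly luciferase. Cultures held 0.1% parasitemia at 2% hematocrit (final), incubated under 5% CO2 at 37 C.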
Shiga toxin inh: A qHTS for Small Molecule Inhibitors of Shiga Toxin | inhibition, % at 38.7 µM | 9.2% of 290,000 active | Vero cells, Shiga toxin protein synthesis inhibition reporter; in the data active means inhibition mostly above about 28%, no sharp cut-off; inactive means mostly below about 43%
AMA1 RON2 block: qHTS for Inhibitors of AMA1-RON; Towards Development of Antimalarial Drug Lead: Primary Screen | 0.2% of 360,000 active | AID 720542, 2013 | Potency, µM (series often up to 58.2 µM), actives largely listed as inhibitors | AlphaScreen AMA1-biotinylated RON2 peptide binding | Plasmodium falciparum AMA1 (3D7) - RON2 peptide interaction; further: nearly all actives have a fitted effect of over 45% in size
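AMA1 (3D7) with his tag at 25 nM final met compounds first, then biotinylated RON2 peptide at 25 nM; detection used donor plus acceptor beads, 10 µg/mL apiece, read by AlphaScreen after 30 min at room temperature.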
HCV inhibitor: qHTS Assay for Inhibitors of Hepatitis C Virus (HCV); Huh7.5.1 HCVcc-Cre infection, luciferase reporter, 44 h; Potency, µM (top dose mostly 41.8 µM), usual class: inhibitors; 3.4% of 340,000 active; AID 651820, 2012
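Luciferase read-out (15 sec integration) after a 15 min room-temperature substrate step quantifies HCVcc-Cre infection. Cells, 1,000 per well, had compound added 4 h post-plating, then virus at ~0.5 moi, and were cultured 44 h.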
CHX counter: Cycloheximide Counterscreen for Small Molecule Inhibitors of Shiga Toxin. max response, %. 12% of 300,000 active. AID 2314, 2010. cell reporter, cycloheximide protein synthesis inhibition counterscreen; in the data active means max response mostly above about 13%, no sharp cut-off; inactive means mostly below about 14%; further: read at 38.3 µM for the half of the compounds with a filed dose
Pf growth 96h: Primary qHTS for delayed death inhibitors of the malarial parasite plastid, 96 hour incubation | AID 504834, 2011 | 6.9% of 320,000 active | Potency, µM (highest dose often 28.7 µM), usual class: inhibitors | P. falciparum luciferase reporter growth, 96 h
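P. falciparum expressing integrated firefly luciferase, in erythrocytes at 2% hematocrit, 0.05% parasitemia, incubated with compounds 96 h at 37 C, 5% CO2. Growth inhibition read as loss of luminescence; two-generation exposure targets delayed-death apicoplast inhibitors.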
Each line names hits and unclear results; the compound was inactive in the other large screens. Unless noted, the call rests on the fitted dose curve; in most records, active means well fitted curve in the direction sought with a large enough effect; inconclusive means small, poorly fitted or top-dose-only effect, or another doubt; inactive means no such curve, though single readings can be large; an effect the other way counts as inactive or inconclusive.

O=c1c2[nH]c3ccccc3c2ncn1C1CCCCC1	HCV inhibitor inconclusive, CHX counter 25.9
COc1ccc(NC(=O)c2ccc3nc[nH]c3c2)c(OC)c1	none
CC(C)(C)OC(=O)N1CCC[C@H]1C(=O)Nc1ccc(C#N)cc1	none
Cc1ccc(-n2c(C)cc3c2CCCC3=O)cc1	Pf growth 48h 10µM
COC(=O)c1cccc(-c2ccc(/C=N/N3C(=O)C4C5C=CC(C6CC56)C4C3=O)o2)c1 (configuration not stated)	none
O=C(NC(=S)Nc1ccccc1Cl)c1csnn1	Shiga toxin inh 42, CHX counter 38
Cc1cccc(N2C(=O)CSC23CCCCC3)c1	Pf growth 96h 1.5µM
C=CCNc1nc(C(=O)OCC(=O)N(Cc2ccccc2)C(C)C)cs1	none (no result: Shiga toxin inh, CHX counter)
C/C(CC(=O)Nc1cc(C)ccn1)=N\NC(=O)c1cccc(C)c1O	Pf growth 48h inconclusive, Shiga toxin inh 69, HCV inhibitor inconclusive, CHX counter 26
Cc1ccc(CNC(=O)C2CCCN2C(=O)Nc2ccc(F)cc2)cc1 (configuration not stated)	none
Cc1ccc(NC2=Nc3ccccc3CC2)cc1	CHX counter 11
CCc1cccc(CC)c1-n1c(SCC(=O)N2CCc3ccccc3C2)nnc1-c1cccnc1	Pf growth 48h 11.7µM, HCV inhibitor inconclusive, Pf growth 96h 6.57µM
COC(=O)c1ccccc1SC1CC(=O)N(c2ccccc2)C1=O (configuration not stated)	Shiga toxin inh 57, CHX counter 28, Pf growth 96h 12µM
COc1ccc(C(=O)NC(C)c2ccc(-n3ccnc3)cc2)cc1S(=O)(=O)N1CCOCC1 (configuration not stated)	none (no result: Shiga toxin inh, CHX counter)
O=C(NCCCSc1ccccc1)c1cc(Br)ccc1O	HCV inhibitor inconclusive
COC(=O)N1CCc2c(sc(NC(=O)C3COc4ccccc4O3)c2C(N)=O)C1 (configuration not stated)	Pf growth 48h 15µM, Pf growth 96h inconclusive (no result: Shiga toxin inh, CHX counter)
CCCc1ccc(-c2ccc(-c3noc(-c4ccncc4)n3)cc2)nc1	HCV inhibitor inconclusive, Pf growth 96h 10µM
CC(/C=C/c1ccc(N(C)C)cc1)=N\N=C(/N)SC1CC(=O)N(c2ccc(C(=O)O)cc2)C1=O (configuration not stated)	Shiga toxin inh 70, CHX counter 45
O=C(CO)N/N=C/c1ccccc1F	none
CCCCn1nc(C(=O)NCC(c2cccs2)N2CCOCC2)c2ccccc2c1=O (configuration not stated)	Pf growth 48h 9.28µM, HCV inhibitor inconclusive, Pf growth 96h inconclusive (no result: Shiga toxin inh, CHX counter)
CC1CCCCN1C(=O)COC(=O)c1ccc(=O)n(Cc2ccccc2)n1 (configuration not stated)	none (no result: Shiga toxin inh, CHX counter)
O=C(NCC1CCCO1)C(c1cccs1)N(Cc1cccs1)C(=O)Cn1nnc(-c2cccs2)n1 (configuration not stated)	Pf growth 48h inconclusive
CCN1CCN(C(=O)c2ccc(COc3ccc(Cl)cc3)o2)CC1	HCV inhibitor inconclusive
CC(C)c1ccc(NC(=O)c2csnn2)cc1	Shiga toxin inh 42, HCV inhibitor 14µM, CHX counter 30 (no result: Pf growth 96h)
Cn1c(SCc2nnc(-c3ccc(F)cc3)o2)nnc1C1COc2ccccc2O1 (configuration not stated)	Pf growth 48h inconclusive, Pf growth 96h inconclusive
C=CCn1c(N/N=C/c2ccc(O)cc2)nc2ccccc2c1=O	Shiga toxin inh 153.3, CHX counter 35.5
Cc1cc(C)n(CCC(=O)Nc2ccc3c(c2)OCCO3)n1	Shiga toxin inh 45, CHX counter 15
NC(=O)C1CCN(C(=O)Cc2ccsc2)CC1	Pf growth 48h inconclusive, Pf growth 96h inconclusive
Cc1cc(C)c(C)c(S(=O)(=O)N(C)CCc2ccccn2)c1C	none (no result: Pf growth 48h, Shiga toxin inh, CHX counter, Pf growth 96h)
C[C@H]1CN(CCc2ccccc2)C(=O)[C@@H]1CC(=O)NCc1ccccc1	none
O=C(Cn1ncc2c([nH]c3ccccc32)c1=O)NCC1CCN(Cc2ccccc2F)CC1	Pf growth 96h 9.28µM
Cc1cc(C(=O)CCl)c(C)n1CCc1ccc(Cl)cc1	Pf growth 48h inconclusive, HCV inhibitor 10µM, Pf growth 96h 8.28µM
COc1cc(C2CC(=O)Oc3c(C(CCN4CCCC(C)C4)c4ccc(N(C)C)cc4)c(OC)cc(OC)c32)cc(OC)c1OC (configuration not stated)	Pf growth 48h 13µM, Pf growth 96h inconclusive
CCCCC/C=C/C=C1/C(=O)C=C[C@@H]1C/C=C\CCCC(=O)O	none (no result: Pf growth 48h, AMA1 RON2 block, HCV inhibitor, Pf growth 96h)
CCn1cc(C(=O)NCCC(=O)NCCCO)c(=O)c2cc3c(cc21)OCO3	none (no result: Pf growth 48h)
Cc1ccc(NC(=O)c2cnc(N3CCN(c4ccccn4)CC3)c3ccccc23)c(Br)c1	Pf growth 48h inconclusive, HCV inhibitor 7.1µM, Pf growth 96h inconclusive
C#CCCc1cscc1/C=[N+](\[O-])c1ccc(C(=O)OCC)cc1	Pf growth 48h 8.3µM, HCV inhibitor inconclusive, Pf growth 96h inconclusive (no result: Shiga toxin inh, CHX counter)
COc1ccc(-c2csc(NC(=O)C(CC(=O)O)N3CCOCC3)n2)cc1 (configuration not stated)	Pf growth 48h 1.3µM, Pf growth 96h 12µM
c1ccc(-c2cnc(CSc3nnc4ccccn34)o2)cc1	Shiga toxin inh 53, CHX counter 40 (no result: Pf growth 96h)
O=C(c1ccc(F)cc1)C1CCN(C(=O)Nc2ccccc2Cl)CC1	Pf growth 96h 2.9µM
S=C(NCC1CCCO1)NC1CCCCC1 (configuration not stated)	none
O=C(Cn1ncc2c1-c1ccccc1OC2)N(Cc1ccco1)C1CCCCC1	Pf growth 96h inconclusive (no result: Pf growth 48h)
CCCCn1nc(C(=O)NCC2COc3ccccc3O2)c2ccccc2c1=O (configuration not stated)	Pf growth 48h 10.4µM, HCV inhibitor inconclusive, Pf growth 96h inconclusive (no result: Shiga toxin inh, CHX counter)
COc1ccc(NC(=O)c2ccc(-c3csc(C)n3)cc2)cc1	Shiga toxin inh 78.5, HCV inhibitor 7.08µM, CHX counter 35.8
Clc1ccc2c(c1)Nc1ccccc1CC2	none (no result: Pf growth 48h, Shiga toxin inh, CHX counter, Pf growth 96h)
Cc1cc(Nc2cccc(C(=O)O)c2)n2ncnc2n1	Shiga toxin inh 19, CHX counter 14
CCCCC(=O)NC1(C(F)(F)F)NC(=O)N(Cc2ccccc2)C1=O (configuration not stated)	Pf growth 96h inconclusive
Cc1ccccc1C(=O)NC1CCN(CC(=O)NCc2ccccc2)CC1	none
COc1ccc(CCNc2nc(-c3ccncc3)cs2)cc1OC	Pf growth 96h inconclusive
